Mtb UGM inh: blocks M. tuberculosis UGM enzyme; inhibition, % at 10 µM; actives 0.06% (n = 320,000); P9WIQ1; purified UGM, fluorescence polarization probe displacement; in the data active = inhibition above about 10%, passing the limit was not always enough
GDH-TPI counter-1: inhibits GDH-TPI coupling enzymes, artifact for Mtb FBA screen. AID 588335. inhibition, % at 4.8 µM. GDH-TPI coupled enzyme counterscreen, NADH absorbance. actives 1.2% (n = 360,000); in the data active = inhibition above about 30%;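 also: 0% = DMSO wells and 100% = wells lacking the enzyme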
Mtb bLac sens: beta-lactam sensitization of Mtb H37Rv. M. tuberculosis H37Rv growth with meropenem, percent inhibition. inhibition, % at 25 µM. actives 0.27% (n = 330,000); call rule not given here;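 also: growth measured after seven days incubation then overnight dye step; 0% = bacteria only wells and 100% = bacteria with antibiotic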
FBA Mtb inh: inhibitors of M. tuberculosis fructose-bisphosphate aldolase; actives 2.3% (n = 360,000); AID 588726; inhibition, % at 1 µM; purified M. tuberculosis FBA, fluorescence read-out;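 also: 0% = vehicle and 100% = reference inhibitor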
Rv3671c protease: Rv3671c (M. tuberculosis) protease inhibition; inhibition, % at 5.96 µM; actives 0.048% (n = 320,000); P9WHR9; in the data active = inhibition above about 38%;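 also: extracellular domain of Rv3671c used as enzyme; 0% = enzyme with DMSO and 100% = no enzyme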
Target sequence (P9WHR9 whole entry, looked up, the tested form may be a part): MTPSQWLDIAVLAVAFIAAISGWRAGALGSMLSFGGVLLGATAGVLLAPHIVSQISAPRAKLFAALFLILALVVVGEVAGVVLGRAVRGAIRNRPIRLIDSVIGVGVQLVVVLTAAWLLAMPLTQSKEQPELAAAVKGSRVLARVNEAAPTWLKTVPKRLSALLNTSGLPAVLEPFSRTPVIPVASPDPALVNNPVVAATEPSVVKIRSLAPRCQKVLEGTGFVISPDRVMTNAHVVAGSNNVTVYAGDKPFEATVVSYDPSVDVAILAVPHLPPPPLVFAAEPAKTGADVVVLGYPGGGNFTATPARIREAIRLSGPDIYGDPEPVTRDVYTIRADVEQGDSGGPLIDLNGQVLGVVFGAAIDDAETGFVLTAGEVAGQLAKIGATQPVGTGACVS
Mtb FBA confirm: Mtb FBA inhibition, confirmed. purified M. tuberculosis FBA, fluorescence read-out. inhibition, % at 1 µM. shares compounds with FBA Mtb inh. actives 78% (n = 5,600);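 also: 0% = vehicle wells and 100% = reference inhibitor wells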
GDH-TPI counter-2: GDH-TPI inhibition counter-screen for FBA inhibitors | GDH-TPI coupled enzyme counterscreen, fluorescence | actives 81% (n = 5,600) | shares compounds with FBA Mtb inh | AID 652141 | inhibition, % at 1 µM; in the data active = inhibition above about 10%
Numbers without * were called inactive. Most compounds without a hit are left out; they make up all but 3.5% or so of the library. Rule as the data show it, unless noted: active = inhibition above about 27%; inactive = the rest.

How did CNC(=O)c1ccc(NC(=O)/C=C/c2cccc(F)c2)cc1 do in these assays?
Mtb UGM inh: 0.5; GDH-TPI counter-1: 9.2; Mtb bLac sens: 0.2; FBA Mtb inh: -2.5; Rv3671c protease: -8.2

How did Cc1c2cnccc2c(C)c2c1oc1ccccc12 do in these assays?
GDH-TPI counter-1: 2.6; FBA Mtb inh: 42.9*; Mtb FBA confirm: 114.9*; GDH-TPI counter-2: 94.0*

Results for CCOC(=O)Nc1nnc(-c2ccccc2OC)s1 ?
Mtb UGM inh: 0.1; GDH-TPI counter-1: 11.0; Mtb bLac sens: -13.0; FBA Mtb inh: 42.2*; Rv3671c protease: -7.4; Mtb FBA confirm: 137.4*; GDH-TPI counter-2: 98.1*

Results for CC1(Cc2cccc(C(N)=O)c2)C(=O)Nc2c(Cl)cccc21 (configuration not stated) ?
GDH-TPI counter-1: 11.5; FBA Mtb inh: -4.4

How did COc1ccc(-c2nnc(NC(=O)C(C)C)s2)c(OC)c1 do in these assays?
Mtb UGM inh: -2.4; GDH-TPI counter-1: 18.3; Mtb bLac sens: -3.7; FBA Mtb inh: 36.2*; Rv3671c protease: -3.9; Mtb FBA confirm: 101.5*; GDH-TPI counter-2: 101.9*

How did COc1ccc(N2CCN(C(=O)c3cc4c(s3)-c3ccccc3OC4)CC2)cc1 do in these assays?
Mtb UGM inh: -2.7; GDH-TPI counter-1: 12.5; Mtb bLac sens: -0.1; FBA Mtb inh: 4.5; Rv3671c protease: 9.6

How did CC1=NN(c2ccccc2)C(=O)/C1=C\c1c(C)[nH]n(-c2ccccc2)c1=O do in these assays?
Mtb UGM inh: -3.2; GDH-TPI counter-1: 14.1; Mtb bLac sens: 94.5; FBA Mtb inh: 5.5; Rv3671c protease: -6.2

Results for O=C1CC(c2ccco2)CC2=C1C(c1ccccc1)n1nc(C(F)(F)F)nc1N2 (configuration not stated) ?
Mtb UGM inh: 0.1; GDH-TPI counter-1: 13.0; Mtb bLac sens: -2.4; FBA Mtb inh: 27.6*; Rv3671c protease: -8.2; Mtb FBA confirm: 64.0*; GDH-TPI counter-2: 53.3*

How did CCOC(=O)N1CCC(NC(=S)Nc2ccc3nc(N4CCN(C)CC4)cc(C)c3c2)CC1 do in these assays?
Mtb UGM inh: 1.7; GDH-TPI counter-1: 11.2; Mtb bLac sens: 6.4; FBA Mtb inh: 8.8; Rv3671c protease: 9.8

Results for Cc1ccc(OCc2cc(C(=O)N3CCc4sccc4C3)no2)cc1C ?
Mtb UGM inh: 1.1; GDH-TPI counter-1: -2.8; Mtb bLac sens: 2.0; FBA Mtb inh: 1.0

Results for O=C(C(=O)N1CCCCC1)c1c(-c2ccccc2)[nH]c2ccccc12 ?
Mtb UGM inh: -3.3; GDH-TPI counter-1: 25.6; Mtb bLac sens: -4.4; FBA Mtb inh: -1.1; Rv3671c protease: -8.7

Results for Cc1cccc(NC(=O)C(CCC(N)=O)NC(=O)OCc2ccccc2)c1 (configuration not stated) ?
Mtb UGM inh: 0.0; GDH-TPI counter-1: -3.8; Mtb bLac sens: 6.1; FBA Mtb inh: -1.2; Rv3671c protease: -4.8

How did CCCc1cc(=O)oc2cc(C)cc(OCC(=O)NCCN3CCOCC3)c12 do in these assays?
Mtb UGM inh: 0.7; GDH-TPI counter-1: 1.7; Mtb bLac sens: 3.9; FBA Mtb inh: 66.5*; Rv3671c protease: 2.2; Mtb FBA confirm: -0.5; GDH-TPI counter-2: -3.9

Results for CCCc1c(O)c2ccccc2[nH]c1=O ?
Mtb UGM inh: -0.2; GDH-TPI counter-1: -9.1; Mtb bLac sens: 10.0; FBA Mtb inh: 29.9*; Rv3671c protease: -1.8; Mtb FBA confirm: 49.7*; GDH-TPI counter-2: 41.6*

Results for O=Cc1cn(-c2ccccc2)nc1-c1cc2cc(O)ccc2oc1=O ?
Mtb UGM inh: -0.7; GDH-TPI counter-1: 33.5*; Mtb bLac sens: 87.6; FBA Mtb inh: 32.2*; Rv3671c protease: 6.5; Mtb FBA confirm: 81.6*; GDH-TPI counter-2: 57.2*

What do the screens show for `c1ccc2c(c1)ccc1ccccc12`?
GDH-TPI counter-1: 8.8; Mtb bLac sens: 2.2; FBA Mtb inh: 4.6; Rv3671c protease: 0.1

How did COc1ccc(-c2cc(=O)c3c(O)c(OC)c(OC)c(OC)c3o2)cc1 do in these assays?
GDH-TPI counter-1: 11.5; FBA Mtb inh: -0.6

How did Cc1cc(C)n2cc(CSc3nncn3C)nc2n1 do in these assays?
Mtb UGM inh: -1.8; GDH-TPI counter-1: 5.6; Mtb bLac sens: -4.1; FBA Mtb inh: 48.8*; Rv3671c protease: -12.4; Mtb FBA confirm: 2.3; GDH-TPI counter-2: -3.9

How did Cc1ccc2[nH]c(=O)c3cc(C(=O)N(CCCOC(C)C)Cc4ccco4)sc3c2c1 do in these assays?
Mtb UGM inh: -0.3; GDH-TPI counter-1: 12.0; Mtb bLac sens: -10.6; FBA Mtb inh: 28.4*; Rv3671c protease: -11.1; Mtb FBA confirm: 22.2; GDH-TPI counter-2: 10.9*

How did O=C(Nc1ccccc1F)c1coc(=O)c(Br)c1 do in these assays?
Mtb UGM inh: -0.4; GDH-TPI counter-1: 14.2; Mtb bLac sens: -6.9; FBA Mtb inh: 107.2*; Rv3671c protease: 0.6; GDH-TPI counter-2: active

What do the screens show for `COc1ccc(-c2cc(C(=O)NC3CC3)c3ccccc3n2)cc1`?
Mtb UGM inh: -2.5; GDH-TPI counter-1: 0.8; Mtb bLac sens: 7.3; FBA Mtb inh: 46.1*; Rv3671c protease: 3.2; Mtb FBA confirm: 104.4*; GDH-TPI counter-2: 87.6*

Results for CC(C)SCC(=O)Nc1ncc2c(n1)-c1ccccc1CC2 ?
Mtb UGM inh: 1.6; GDH-TPI counter-1: 7.4; Mtb bLac sens: 1.8; FBA Mtb inh: 28.8*; Rv3671c protease: -0.4; Mtb FBA confirm: 3.2; GDH-TPI counter-2: 1.7

Results for COCCCNC(=O)c1cc2c(=O)n3cc(C)ccc3nc2nc1NCC1CCCO1 (configuration not stated) ?
Mtb UGM inh: -0.6; Mtb bLac sens: 6.3; Rv3671c protease: -2.2

How did O=C1Nc2ccc(S(=O)(=O)NCCCO)c3cccc1c23 do in these assays?
Mtb UGM inh: 2.7; GDH-TPI counter-1: 27.9; Mtb bLac sens: -4.6; FBA Mtb inh: 51.9*; Mtb FBA confirm: 94.1*; GDH-TPI counter-2: 61.2*

Results for COc1ccc2c(c1)CCCC21NC(=O)N(CC(=O)NC(=O)NCc2ccccc2)C1=O (configuration not stated) ?
Mtb UGM inh: -2.4; GDH-TPI counter-1: 3.0; Mtb bLac sens: -6.7; FBA Mtb inh: -2.0; Rv3671c protease: 4.9

Results for COc1ccc(C(C(=O)NCC2CCCO2)N(C(=O)c2snc(C(N)=O)c2N)c2ccccc2C)cc1OC (configuration not stated) ?
Mtb UGM inh: -3.8; GDH-TPI counter-1: 14.1; Mtb bLac sens: 2.2; FBA Mtb inh: 49.8*; Rv3671c protease: -13.1; Mtb FBA confirm: 168.1*; GDH-TPI counter-2: active

High-throughput results: PubChem, several laboratories
